# Assay results published in PubChem BioAssay.
# Active and inactive are the calls of the source.
# Assays:
# [1] = test system: Plasmodium falciparum Sir2 (PF13_0152, Sir2A); assay: Plasmodium falciparum Sir2A binding compounds – biochemical, small-molecule microarray, 635 nm fluorescence, primary screen (AID 1098); settings: fluorescence 635 nm, higher = more signal;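 note: score merges spot fluorescence intensity with its signal-to-noise ratio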
# [2] = probe aDKK1 binding to arrayed compounds – biochemical, biotinylated probe, 635/667 nm fluorescence, primary screen (AID 1099); settings: small-molecule microarray, higher = more signal;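 note: score merges 667nm spot fluorescence with signal to noise across triplicate slides; reference of the scale not given here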
# [3] = probe aCHRDL2 binding to arrayed compounds – biochemical, biotinylated probe, 635/667 nm fluorescence, primary screen (AID 1100); settings: small-molecule microarray, higher = more signal
# [4] = change in splice reporter luminescence, either direction, cell-based, HEK293, spliceosome inhibition project, primary screen (AID 1101); settings: HEK293 splicing luciferase reporter, 24 h, higher = more signal, called active from +8 up or from −8 down;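 note: HEK293 cells carrying a splicing-competent luciferase reporter gene; test concentration not given here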
# [5] = target: Fibroblast growth factor 10 (Homo sapiens) (UniProt O15520); assay: compounds binding fibroblast growth factor 10 – biochemical, small-molecule microarray, 635 nm fluorescence, primary screen (AID 1102); settings: FGF10 binding, fluorescence 635 nm, higher = more signal
# [6] = test system: glycogen synthase kinase-3 (GSK3A per assay name; protocol says GSK3B); assay: compounds binding glycogen synthase kinase-3 – biochemical, small-molecule microarray, 635 nm fluorescence, GSK3A, primary screen (AID 1103); settings: fluorescence 635 nm, higher = more signal; note: the record names both GSK3A and GSK3B
# [7] = target: Epidermal growth factor receptor (Homo sapiens) (UniProt P00533); assay: compounds binding epidermal growth factor receptor – biochemical, small-molecule microarray, 635 nm fluorescence, primary screen (AID 1104); settings: EGFR binding, higher = more signal;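 note: score merges 667 nm emission intensity with spot signal to noise over triplicate slides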
# [8] = target: Follistatin-related protein 3 (Homo sapiens) (UniProt O95633); assay: compounds binding follistatin-related protein 3 – biochemical, small-molecule microarray, 635 nm fluorescence, primary screen (AID 1105); settings: FSTL3 binding, higher = more signal;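 note: score merges emission near 667 nm and signal to noise per printed spot across three slides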
# [9] = target: Dickkopf-related protein 1 (Homo sapiens) (UniProt O94907); assay: small molecules binding DKK1 protein – biochemical, small-molecule microarray, 635 nm fluorescence scan, primary screen (AID 1106); settings: higher = more signal;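 note: score merges emission near 667 nm with signal to noise over three replicate slides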
# [10] = test system: Inhibin beta A chain (activin A); assay: small molecules binding activin A – biochemical, small-molecule microarray, 635 nm fluorescence scan, primary screen (AID 1107); settings: INHBA, higher = more signal;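 note: mouse activin A protein probed at 4.33 µg/mL on printed slides; score merges bound-protein fluorescence near 667 nm with spot signal-to-noise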
# Follistatin-related protein 3 (Homo sapiens), sequence (O95633 whole entry, looked up): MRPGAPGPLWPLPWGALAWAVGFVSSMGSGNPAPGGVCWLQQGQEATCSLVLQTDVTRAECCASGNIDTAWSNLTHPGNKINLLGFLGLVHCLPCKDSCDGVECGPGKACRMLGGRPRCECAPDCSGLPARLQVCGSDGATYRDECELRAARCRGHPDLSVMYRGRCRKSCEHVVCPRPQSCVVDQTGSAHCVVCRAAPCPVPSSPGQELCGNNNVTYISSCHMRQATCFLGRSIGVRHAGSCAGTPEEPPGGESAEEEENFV
# Fibroblast growth factor 10 (Homo sapiens), sequence (O15520 whole entry, looked up): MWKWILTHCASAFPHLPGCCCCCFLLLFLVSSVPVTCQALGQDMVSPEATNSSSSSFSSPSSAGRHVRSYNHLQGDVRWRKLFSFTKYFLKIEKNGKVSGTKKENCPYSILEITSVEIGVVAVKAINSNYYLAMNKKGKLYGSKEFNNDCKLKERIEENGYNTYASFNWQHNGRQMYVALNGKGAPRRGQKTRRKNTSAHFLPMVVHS
# Dickkopf-related protein 1 (Homo sapiens), sequence (O94907 whole entry, looked up): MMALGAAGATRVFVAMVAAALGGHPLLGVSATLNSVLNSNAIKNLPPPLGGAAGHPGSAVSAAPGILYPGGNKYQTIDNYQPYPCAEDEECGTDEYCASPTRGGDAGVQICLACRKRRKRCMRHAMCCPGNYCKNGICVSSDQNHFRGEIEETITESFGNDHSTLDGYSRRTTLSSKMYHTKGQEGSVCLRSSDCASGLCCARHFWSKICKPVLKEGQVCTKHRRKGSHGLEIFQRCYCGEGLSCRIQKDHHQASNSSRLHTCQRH
# Epidermal growth factor receptor (Homo sapiens), sequence (P00533 whole entry, looked up): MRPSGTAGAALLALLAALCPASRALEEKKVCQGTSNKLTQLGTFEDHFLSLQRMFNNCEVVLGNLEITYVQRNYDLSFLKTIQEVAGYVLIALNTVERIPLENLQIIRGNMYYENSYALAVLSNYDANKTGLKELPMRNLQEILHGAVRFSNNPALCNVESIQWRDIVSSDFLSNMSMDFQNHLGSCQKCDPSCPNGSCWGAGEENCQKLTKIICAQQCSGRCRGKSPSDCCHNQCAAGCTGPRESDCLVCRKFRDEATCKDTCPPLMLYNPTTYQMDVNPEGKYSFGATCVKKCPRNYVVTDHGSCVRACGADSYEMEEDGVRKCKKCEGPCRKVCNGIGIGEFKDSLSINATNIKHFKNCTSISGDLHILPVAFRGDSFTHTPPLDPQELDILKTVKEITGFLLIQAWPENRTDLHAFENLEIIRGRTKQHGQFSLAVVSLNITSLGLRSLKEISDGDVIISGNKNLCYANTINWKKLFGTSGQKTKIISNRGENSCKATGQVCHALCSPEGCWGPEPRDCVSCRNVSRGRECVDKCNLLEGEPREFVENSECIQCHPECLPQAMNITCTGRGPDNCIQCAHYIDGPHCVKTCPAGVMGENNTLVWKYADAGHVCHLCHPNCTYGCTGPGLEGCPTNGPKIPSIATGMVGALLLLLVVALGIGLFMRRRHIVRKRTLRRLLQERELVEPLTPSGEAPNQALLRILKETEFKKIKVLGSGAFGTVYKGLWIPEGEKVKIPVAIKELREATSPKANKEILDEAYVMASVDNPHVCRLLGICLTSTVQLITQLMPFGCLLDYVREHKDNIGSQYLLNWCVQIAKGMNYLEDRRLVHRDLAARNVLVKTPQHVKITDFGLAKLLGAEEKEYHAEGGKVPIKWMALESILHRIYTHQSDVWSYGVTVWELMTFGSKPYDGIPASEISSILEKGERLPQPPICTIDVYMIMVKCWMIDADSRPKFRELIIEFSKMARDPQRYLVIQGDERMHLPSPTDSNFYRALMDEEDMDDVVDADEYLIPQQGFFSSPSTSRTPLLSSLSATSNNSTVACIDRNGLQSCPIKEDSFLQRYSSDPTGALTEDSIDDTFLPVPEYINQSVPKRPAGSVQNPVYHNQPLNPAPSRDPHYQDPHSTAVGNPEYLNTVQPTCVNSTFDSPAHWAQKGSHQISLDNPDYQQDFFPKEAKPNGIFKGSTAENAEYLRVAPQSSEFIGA
Compound,composite z-score [1],composite z-score [2],composite z-score [3],z-score [4],composite z-score [5],composite z-score [6],composite z-score [7],composite z-score [8],composite z-score [9],composite z-score [10]
CCOC(=O)C[C@H]1[C@H](OC(=O)c2ccccc2-c2ccccc2)[C@@H](NC(=O)c2ccc3ccccc3c2)c2cc(OCCCO)ccc2N1C(=O)c1ccccc1,0.162,-0.154,-0.559,-0.314 (inactive),0.792,0.601,0.505,0.741,0.427,-0.124
COc1cc(NN2C(C(O)c3cc(OC)c(OC)c(OC)c3)C=CC3C(=O)N(C)C(=O)C32)cc(OC)c1OC (stereo not given),1.03,0.171,0.318,0.255 (inactive),0.691,0.984,0.347,0.34,-0.289,0.93
C[N+](C)(C)CCCCCCNC(=O)[C@@H]1C[C@@H]2C(=O)N3CCC[C@H]3C(=O)N2[C@@H]1c1ccc(O)cc1,1.1,-0.0891,0.614,-0.546 (inactive),1.37,1.2,1.23,1.46,1.25,0.578
COCCOC(=O)N1C(=O)[C@@]2(c3cc(C#CCNC(N)=O)ccc31)[C@H](C(N)=O)[C@H]1C(=O)O[C@H](c3ccccc3)[C@H](c3ccccc3)N1[C@@H]2c1ccccc1OCCO,1.16,0.0377,0.803,0.565 (inactive),1.07,0.782,0.302,1.31,0.78,1.11
N[C@@H](Cc1ccccc1)C(=O)NCc1cn(Cc2ccccc2)nn1,-0.522,0.0195,-0.283,0.0702 (inactive),0.735,0.179,0.113,0.594,0.545,0.85
COC(=O)[C@@]1(Cc2ccccc2)[C@H]2c3cc(C(=O)N(C)C)n(Cc4ccc(C)o4)c3C[C@H]2CN1C(=O)c1ccccc1,0.527,2.33,1.57,-2.02 (inactive),0.93,0.502,0.857,0.897,-1.11,1.44
CO[C@H]1O[C@H](CO)[C@@H](OC(=O)Nc2ccc(Br)cc2)[C@@H]2OC(=O)[C@@H](Cc3ccccc3)C/C=C/C[C@H](Cc3ccccc3)C(=O)O[C@@H]12,0.939,-0.139,0.265,-0.913 (inactive),0.767,0.602,-0.265,-0.0749,-0.0375,0.517
COc1ccc([Si](C)(C)[C@@H]2[C@@H](CC(=O)N3Cc4ccccc4C[C@H]3CO)O[C@]3(C(=O)N(Cc4ccc(N5C(=O)c6cccc7cccc5c67)cc4)c4ccccc43)[C@H]2C)cc1,0.68,-0.0502,-0.0445,1.54 (inactive),1.31,1.27,1.2,1.24,1.12,0.772
CCCC[C@@H](O)C1=C(COC)C[C@H]2C(=O)N(C)C(=O)[C@H]2[C@H]1CO,0.0237,-0.491,-0.532,-0.857 (inactive),0.0965,-0.0596,-0.0915,0.344,0.339,0.581
O=C1O[C@@H](c2ccccc2)[C@@H](c2ccccc2)N2[C@@H](c3ccc(OCCO)cc3)[C@]3(C(=O)Nc4ccc(C#CC5=CCCCC5)cc43)[C@@H](C(=O)NC[C@H](O)c3ccccc3)[C@H]12,0.674,-0.653,-0.762,0.556 (inactive),1.4,1.31,0.445,1.4,0.708,1.07
COc1cc(C(O)C2C=CC3C(=O)N(C)C(=O)C3N2Nc2ccccc2)cc(OC)c1OC (stereo not given),1.66,1.22,0.655,-0.0318 (inactive),0.581,1.25,-0.206,0.595,-0.543,0.916
CC(C)[Si]1(C(C)C)OCc2cc(-c3ccc(-c4ccc(Cl)c(Cl)c4)o3)nc(-c3ccccc3)c21,1.33,-0.0755,0.724,0.14 (inactive),-1.08,-1.22,-1.84,-1.04,-1.32,1.05
CO[C@H]1O[C@H](CO)[C@@H](OC(=O)Nc2ccc3c(c2)OCO3)[C@H](OC(=O)Nc2ccc3c(c2)OCO3)[C@@H]1OC(=O)Nc1ccc2c(c1)OCO2,1.33,0.203,0.195,-0.714 (inactive),1.39,1.23,0.273,1.41,0.378,0.762
CCOC(=O)C[C@H]1[C@H](OC(=O)Cc2ccc3c(c2)OCO3)[C@@H](NC(=O)c2ccc3ccccc3n2)c2cc(OCCCO)ccc2N1C(=O)c1ccccc1,0.153,0.0565,-0.33,-0.149 (inactive),0.445,0.0897,0.0654,0.73,0.283,0.696
